These results are taken from ChEMBL document CHEMBL1961873, “Compounds: GSK PKIS; Assays: Nanosyn kinase panel” (2012).

The inhibition is the percentage by which the read-out fell short of the control.

Assay [1] addresses Protein kinase C gamma type (Homo sapiens) (UniProt P05129). Particulars: at 1 µM.
In assay [2] the target is T1, Protein kinase C iota type (Homo sapiens) (UniProt P41743).
T1 sequence (whole entry): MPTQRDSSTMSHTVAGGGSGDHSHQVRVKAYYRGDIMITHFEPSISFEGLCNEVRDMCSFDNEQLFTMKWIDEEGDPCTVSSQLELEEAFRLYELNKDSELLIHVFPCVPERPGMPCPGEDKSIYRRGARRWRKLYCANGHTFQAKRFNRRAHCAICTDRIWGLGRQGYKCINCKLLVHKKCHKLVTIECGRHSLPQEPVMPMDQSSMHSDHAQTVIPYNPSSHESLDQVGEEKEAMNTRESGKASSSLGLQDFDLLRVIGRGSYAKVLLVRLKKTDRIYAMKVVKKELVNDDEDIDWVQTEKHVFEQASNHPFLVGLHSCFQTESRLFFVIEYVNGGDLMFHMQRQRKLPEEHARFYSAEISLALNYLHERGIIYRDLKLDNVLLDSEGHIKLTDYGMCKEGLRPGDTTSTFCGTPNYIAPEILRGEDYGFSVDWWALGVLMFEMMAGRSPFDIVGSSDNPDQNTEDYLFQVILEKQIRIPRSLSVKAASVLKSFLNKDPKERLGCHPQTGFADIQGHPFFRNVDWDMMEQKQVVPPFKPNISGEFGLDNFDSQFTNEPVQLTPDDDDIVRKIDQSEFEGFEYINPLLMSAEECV
Particulars: at 0.1 µM.

The target of assay [3] is T1, Protein kinase C iota type (Homo sapiens). Particulars: at 1 µM.
In assay [4] the target is Protein kinase C theta type (Homo sapiens) (UniProt Q04759). Particulars: at 0.1 µM.
Assay [5] has the same target. Particulars: at 1 µM.
The target of assay [6] is Protein kinase C beta type (Homo sapiens) (UniProt P05771). Particulars: at 0.1 µM.
The target is the same in assay [7]. Particulars: at 1 µM.
Assay [8] has as its target T2, Serine/threonine-protein kinase D1 (Homo sapiens) (UniProt Q15139).
T2 sequence (whole entry): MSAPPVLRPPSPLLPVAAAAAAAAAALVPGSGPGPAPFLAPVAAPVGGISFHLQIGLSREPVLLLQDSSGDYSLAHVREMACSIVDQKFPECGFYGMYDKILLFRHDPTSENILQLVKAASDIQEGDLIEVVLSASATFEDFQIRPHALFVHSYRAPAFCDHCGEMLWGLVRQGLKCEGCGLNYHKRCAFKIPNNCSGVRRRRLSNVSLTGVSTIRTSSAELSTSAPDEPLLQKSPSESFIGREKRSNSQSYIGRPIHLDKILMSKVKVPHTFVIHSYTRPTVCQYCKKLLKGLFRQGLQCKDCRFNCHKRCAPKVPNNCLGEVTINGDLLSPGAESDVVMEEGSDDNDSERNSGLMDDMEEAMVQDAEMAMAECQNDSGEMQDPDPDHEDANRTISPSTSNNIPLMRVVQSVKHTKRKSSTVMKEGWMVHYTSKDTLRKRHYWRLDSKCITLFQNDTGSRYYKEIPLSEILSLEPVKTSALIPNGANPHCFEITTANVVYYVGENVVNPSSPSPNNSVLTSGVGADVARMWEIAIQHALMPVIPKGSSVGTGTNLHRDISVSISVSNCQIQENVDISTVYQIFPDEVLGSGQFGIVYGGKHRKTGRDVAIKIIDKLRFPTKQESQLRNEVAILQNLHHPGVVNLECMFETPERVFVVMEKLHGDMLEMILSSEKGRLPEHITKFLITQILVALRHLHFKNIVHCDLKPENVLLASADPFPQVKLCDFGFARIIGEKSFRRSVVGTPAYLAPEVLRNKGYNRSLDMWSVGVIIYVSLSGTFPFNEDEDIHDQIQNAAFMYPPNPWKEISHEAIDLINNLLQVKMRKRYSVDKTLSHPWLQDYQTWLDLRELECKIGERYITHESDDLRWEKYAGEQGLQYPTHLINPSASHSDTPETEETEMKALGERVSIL
To be noted: at 0.1 µM.

The target of assay [9] is T2, Serine/threonine-protein kinase D1 (Homo sapiens). To be noted: at 1 µM.
Assay [10] deals with T3, Serine/threonine-protein kinase D2 (Homo sapiens) (UniProt Q9BZL6).
T3 sequence (whole entry): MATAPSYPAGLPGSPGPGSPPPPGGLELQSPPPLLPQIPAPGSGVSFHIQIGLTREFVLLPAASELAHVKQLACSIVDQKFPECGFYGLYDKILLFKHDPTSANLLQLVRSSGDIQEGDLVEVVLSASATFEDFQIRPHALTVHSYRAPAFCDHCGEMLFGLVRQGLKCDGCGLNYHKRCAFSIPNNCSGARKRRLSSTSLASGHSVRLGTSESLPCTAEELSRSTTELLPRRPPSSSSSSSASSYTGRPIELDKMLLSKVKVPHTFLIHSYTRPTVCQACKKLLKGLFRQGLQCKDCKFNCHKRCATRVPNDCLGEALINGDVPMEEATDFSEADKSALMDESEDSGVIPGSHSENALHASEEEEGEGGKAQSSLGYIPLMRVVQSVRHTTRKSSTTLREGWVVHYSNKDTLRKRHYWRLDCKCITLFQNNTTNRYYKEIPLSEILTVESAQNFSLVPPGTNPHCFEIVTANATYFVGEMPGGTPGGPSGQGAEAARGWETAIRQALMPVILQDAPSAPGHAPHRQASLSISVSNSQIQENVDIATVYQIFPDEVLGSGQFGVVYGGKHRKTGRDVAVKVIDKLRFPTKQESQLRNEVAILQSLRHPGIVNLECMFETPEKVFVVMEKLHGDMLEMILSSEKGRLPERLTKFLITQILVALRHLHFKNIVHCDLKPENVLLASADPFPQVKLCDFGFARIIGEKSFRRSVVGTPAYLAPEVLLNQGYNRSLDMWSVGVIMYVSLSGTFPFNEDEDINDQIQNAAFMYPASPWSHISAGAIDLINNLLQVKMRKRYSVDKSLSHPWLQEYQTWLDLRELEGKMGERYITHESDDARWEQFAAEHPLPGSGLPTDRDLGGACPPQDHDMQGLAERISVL
Particulars: at 0.1 µM.

The target of assay [11] is T3, Serine/threonine-protein kinase D2 (Homo sapiens). To be noted: at 1 µM.
Assay [12] concerns the target T4, Serine/threonine-protein kinase D3 (Homo sapiens) (UniProt O94806).
T4 sequence (whole entry): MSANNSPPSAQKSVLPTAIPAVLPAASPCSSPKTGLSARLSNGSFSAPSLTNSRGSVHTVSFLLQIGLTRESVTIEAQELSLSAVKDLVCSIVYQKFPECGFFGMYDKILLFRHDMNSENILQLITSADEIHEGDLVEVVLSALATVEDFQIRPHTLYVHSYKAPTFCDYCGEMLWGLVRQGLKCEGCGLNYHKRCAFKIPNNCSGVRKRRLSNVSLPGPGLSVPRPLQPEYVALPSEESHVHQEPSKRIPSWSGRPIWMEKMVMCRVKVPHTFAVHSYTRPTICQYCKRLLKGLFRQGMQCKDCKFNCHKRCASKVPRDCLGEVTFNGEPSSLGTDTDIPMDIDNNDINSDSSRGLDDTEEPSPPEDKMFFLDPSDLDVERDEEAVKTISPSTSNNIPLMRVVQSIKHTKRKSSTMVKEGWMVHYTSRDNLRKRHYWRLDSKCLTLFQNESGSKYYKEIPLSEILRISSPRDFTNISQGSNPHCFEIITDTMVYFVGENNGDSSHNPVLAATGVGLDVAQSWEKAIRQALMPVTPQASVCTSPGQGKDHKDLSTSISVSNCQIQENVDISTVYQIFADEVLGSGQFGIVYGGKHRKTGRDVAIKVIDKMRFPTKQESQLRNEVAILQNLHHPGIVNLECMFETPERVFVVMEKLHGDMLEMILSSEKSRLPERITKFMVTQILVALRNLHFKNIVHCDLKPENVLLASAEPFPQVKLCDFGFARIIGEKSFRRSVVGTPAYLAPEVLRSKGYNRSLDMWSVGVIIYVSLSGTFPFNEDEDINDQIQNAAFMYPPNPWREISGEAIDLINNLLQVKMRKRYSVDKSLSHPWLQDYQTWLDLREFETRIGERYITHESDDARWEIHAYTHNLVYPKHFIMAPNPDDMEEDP
Particulars: at 0.1 µM.

The target in assay [13] is T4, Serine/threonine-protein kinase D3 (Homo sapiens). To be noted: at 1 µM.
The target of assay [14] is T5, cGMP-dependent protein kinase 1 (Homo sapiens) (UniProt Q13976).
T5 sequence (whole entry): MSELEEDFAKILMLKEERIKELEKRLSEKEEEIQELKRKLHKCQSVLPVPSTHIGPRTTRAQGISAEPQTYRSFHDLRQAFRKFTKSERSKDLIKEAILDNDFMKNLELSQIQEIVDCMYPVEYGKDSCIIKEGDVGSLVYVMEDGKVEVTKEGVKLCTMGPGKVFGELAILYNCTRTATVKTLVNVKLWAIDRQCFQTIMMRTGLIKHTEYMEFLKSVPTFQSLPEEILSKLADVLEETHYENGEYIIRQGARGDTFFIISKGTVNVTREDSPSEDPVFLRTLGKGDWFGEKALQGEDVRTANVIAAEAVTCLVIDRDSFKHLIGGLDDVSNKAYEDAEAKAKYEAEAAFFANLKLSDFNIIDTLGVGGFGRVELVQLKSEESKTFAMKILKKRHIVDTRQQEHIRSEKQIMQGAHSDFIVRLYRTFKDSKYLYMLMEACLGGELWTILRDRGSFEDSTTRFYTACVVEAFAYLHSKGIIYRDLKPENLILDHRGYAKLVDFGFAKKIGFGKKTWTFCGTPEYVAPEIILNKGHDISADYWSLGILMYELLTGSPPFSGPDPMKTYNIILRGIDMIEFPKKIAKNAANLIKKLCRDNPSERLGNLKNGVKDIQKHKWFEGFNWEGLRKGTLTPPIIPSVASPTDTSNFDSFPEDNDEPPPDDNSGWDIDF
Particulars: at 0.1 µM.

For assay [15], the target named is T5, cGMP-dependent protein kinase 1 (Homo sapiens). Particulars: at 1 µM.
The target of assay [16] is T6, cGMP-dependent protein kinase 2 (Homo sapiens) (UniProt Q13237).
T6 sequence (whole entry): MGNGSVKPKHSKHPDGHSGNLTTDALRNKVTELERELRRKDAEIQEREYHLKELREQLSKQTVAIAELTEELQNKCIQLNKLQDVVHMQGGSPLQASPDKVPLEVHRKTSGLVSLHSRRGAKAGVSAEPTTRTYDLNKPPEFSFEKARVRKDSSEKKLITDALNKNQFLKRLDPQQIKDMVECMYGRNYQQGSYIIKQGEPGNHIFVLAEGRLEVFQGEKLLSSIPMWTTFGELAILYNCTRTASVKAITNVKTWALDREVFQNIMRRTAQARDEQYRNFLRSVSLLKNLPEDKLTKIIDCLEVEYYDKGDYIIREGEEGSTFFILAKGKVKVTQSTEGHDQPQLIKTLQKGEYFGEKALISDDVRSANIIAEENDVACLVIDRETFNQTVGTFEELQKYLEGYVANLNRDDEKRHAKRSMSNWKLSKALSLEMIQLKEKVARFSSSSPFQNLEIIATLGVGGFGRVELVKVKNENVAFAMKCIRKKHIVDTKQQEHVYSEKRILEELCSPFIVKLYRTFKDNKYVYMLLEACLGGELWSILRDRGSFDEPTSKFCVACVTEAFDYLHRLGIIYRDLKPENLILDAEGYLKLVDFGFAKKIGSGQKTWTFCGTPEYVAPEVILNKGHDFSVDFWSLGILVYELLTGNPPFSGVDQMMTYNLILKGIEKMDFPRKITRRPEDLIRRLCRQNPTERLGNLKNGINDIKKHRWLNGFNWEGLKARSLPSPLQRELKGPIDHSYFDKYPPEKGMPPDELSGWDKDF
Particulars: at 0.1 µM.

For assay [17], the target named is T6, cGMP-dependent protein kinase 2 (Homo sapiens). To be noted: at 1 µM.
In assay [18] the target is T7, cAMP-dependent protein kinase catalytic subunit PRKX (Homo sapiens) (UniProt P51817).
T7 sequence (whole entry): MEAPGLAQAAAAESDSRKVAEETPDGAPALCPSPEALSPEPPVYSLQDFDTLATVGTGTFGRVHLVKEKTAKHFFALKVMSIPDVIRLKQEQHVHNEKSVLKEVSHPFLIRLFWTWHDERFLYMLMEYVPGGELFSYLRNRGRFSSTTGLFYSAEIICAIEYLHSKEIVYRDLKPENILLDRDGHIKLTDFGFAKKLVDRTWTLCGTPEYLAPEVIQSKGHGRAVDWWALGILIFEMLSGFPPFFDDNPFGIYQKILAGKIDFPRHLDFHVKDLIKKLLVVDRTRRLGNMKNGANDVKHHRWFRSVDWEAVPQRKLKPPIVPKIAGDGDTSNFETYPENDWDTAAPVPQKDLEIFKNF
To be noted: at 0.1 µM.

Assay [19] has as its target T7, cAMP-dependent protein kinase catalytic subunit PRKX (Homo sapiens). To be noted: at 1 µM.
Assay [20] has as its target Rho-associated protein kinase 1 (Homo sapiens) (UniProt Q13464). Particulars: at 0.1 µM.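 Further: values are mean percent inhibition of ROCK1.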

Sequence of Protein kinase C beta type (Homo sapiens) (P05771 2-671 limits assumed): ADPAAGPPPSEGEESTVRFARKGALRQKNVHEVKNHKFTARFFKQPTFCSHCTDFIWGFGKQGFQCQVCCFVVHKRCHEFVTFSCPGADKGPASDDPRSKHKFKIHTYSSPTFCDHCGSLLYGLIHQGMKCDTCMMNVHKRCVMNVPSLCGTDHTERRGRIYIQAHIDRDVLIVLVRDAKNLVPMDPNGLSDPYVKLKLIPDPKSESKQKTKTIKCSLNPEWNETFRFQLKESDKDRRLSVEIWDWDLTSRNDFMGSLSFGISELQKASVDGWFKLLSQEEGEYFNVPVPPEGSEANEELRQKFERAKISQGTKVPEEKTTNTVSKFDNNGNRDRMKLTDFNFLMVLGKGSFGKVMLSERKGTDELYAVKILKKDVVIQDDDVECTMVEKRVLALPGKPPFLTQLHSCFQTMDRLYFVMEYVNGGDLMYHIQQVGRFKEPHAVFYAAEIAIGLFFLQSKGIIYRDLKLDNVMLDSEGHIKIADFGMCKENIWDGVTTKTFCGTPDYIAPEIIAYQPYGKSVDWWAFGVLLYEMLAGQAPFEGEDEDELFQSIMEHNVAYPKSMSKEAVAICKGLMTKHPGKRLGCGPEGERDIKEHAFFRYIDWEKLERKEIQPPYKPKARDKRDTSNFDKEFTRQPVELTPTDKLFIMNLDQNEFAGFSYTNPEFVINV
Sequence of Protein kinase C theta type (Homo sapiens) (Q04759 whole entry, looked up): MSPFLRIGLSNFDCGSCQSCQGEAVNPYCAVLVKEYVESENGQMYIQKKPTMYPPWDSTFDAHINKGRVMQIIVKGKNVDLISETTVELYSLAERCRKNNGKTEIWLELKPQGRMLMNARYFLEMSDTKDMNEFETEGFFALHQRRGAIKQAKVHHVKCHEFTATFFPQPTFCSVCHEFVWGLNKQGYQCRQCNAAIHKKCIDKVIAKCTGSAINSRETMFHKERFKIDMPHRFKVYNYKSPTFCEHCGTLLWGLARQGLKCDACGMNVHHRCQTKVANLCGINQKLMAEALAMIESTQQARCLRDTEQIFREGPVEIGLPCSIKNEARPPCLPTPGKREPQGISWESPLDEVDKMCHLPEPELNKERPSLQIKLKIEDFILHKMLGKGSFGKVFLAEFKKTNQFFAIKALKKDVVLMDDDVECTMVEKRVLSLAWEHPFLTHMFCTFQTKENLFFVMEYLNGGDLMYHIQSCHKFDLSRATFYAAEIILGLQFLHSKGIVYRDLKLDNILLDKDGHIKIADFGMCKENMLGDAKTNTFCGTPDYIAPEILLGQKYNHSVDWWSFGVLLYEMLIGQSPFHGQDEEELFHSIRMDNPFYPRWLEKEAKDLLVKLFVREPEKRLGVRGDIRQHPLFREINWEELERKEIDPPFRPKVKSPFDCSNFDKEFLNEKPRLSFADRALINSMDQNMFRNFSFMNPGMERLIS
Sequence of Rho-associated protein kinase 1 (Homo sapiens) (Q13464 2-1354 limits assumed): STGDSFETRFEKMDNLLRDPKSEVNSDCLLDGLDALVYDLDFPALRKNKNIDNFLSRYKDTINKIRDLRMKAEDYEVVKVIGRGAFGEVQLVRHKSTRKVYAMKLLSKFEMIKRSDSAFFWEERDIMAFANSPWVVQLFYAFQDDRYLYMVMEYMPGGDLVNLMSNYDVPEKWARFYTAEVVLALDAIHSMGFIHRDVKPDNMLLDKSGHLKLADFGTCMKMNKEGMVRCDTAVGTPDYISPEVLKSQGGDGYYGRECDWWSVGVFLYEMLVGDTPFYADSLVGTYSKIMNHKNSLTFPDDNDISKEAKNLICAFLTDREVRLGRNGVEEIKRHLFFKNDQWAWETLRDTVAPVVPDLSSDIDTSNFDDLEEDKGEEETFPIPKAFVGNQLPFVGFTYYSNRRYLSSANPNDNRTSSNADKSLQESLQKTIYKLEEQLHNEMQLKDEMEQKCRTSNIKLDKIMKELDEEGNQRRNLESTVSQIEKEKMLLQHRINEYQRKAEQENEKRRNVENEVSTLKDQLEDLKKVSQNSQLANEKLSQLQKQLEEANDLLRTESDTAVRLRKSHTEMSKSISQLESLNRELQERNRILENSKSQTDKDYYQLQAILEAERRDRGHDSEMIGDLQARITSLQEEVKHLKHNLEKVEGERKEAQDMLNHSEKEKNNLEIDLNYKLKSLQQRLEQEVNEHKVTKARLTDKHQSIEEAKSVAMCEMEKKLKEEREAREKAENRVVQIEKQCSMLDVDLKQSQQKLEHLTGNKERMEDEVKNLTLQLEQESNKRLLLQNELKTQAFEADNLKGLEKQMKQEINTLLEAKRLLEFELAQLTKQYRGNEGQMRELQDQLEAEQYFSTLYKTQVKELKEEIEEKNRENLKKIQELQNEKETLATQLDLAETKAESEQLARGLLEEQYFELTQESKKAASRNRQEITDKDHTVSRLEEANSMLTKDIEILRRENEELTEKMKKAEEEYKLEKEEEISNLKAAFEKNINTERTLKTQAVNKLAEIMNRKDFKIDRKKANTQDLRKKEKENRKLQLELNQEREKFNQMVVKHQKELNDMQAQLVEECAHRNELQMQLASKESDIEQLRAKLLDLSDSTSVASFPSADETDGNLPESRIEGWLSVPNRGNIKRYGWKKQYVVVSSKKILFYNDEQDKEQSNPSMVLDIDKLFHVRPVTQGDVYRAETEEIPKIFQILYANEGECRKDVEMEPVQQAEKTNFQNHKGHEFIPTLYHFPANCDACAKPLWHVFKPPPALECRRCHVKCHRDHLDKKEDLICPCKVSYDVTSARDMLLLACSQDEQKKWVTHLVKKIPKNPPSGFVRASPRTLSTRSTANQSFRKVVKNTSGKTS

With `CS(=O)(=O)CCNCc1ccc(-c2ccc3ncnc(Nc4ccc(OCc5ccccc5)c(C(F)(F)F)c4)c3c2)o1`, the inhibition in assay [1] was found to be 0.29%; in [2] it was 1.93%; in [3], 2.76%; in assay [4] it was 1.99%; in assay [5], 1.95%; in [6], 1.11%. Besides, the inhibition worked out at 1.5% in assay [7]; 3.89% in assay [8]; 5.55% in assay [9]; 3.28% in [10]; 2.47% in assay [11]; 4.3% in [12]. Moreover, the inhibition in assay [13] was determined as 4.39%; in assay [14] it was 2.93%; in assay [15], 0.85%; in assay [16], 1.82%; in [17], 0.3%; in assay [18] it was 2.36%. Moreover, the inhibition in assay [19] was determined as 2.08%; in [20], 10.3%.

Turning to `CCn1c(-c2nonc2N)nc2cnc(Oc3cccc(NC(=O)c4ccc(N(C)C)cc4)c3)cc21`, the inhibition in [1] amounted to 28.3%; in assay [2], 6.04%; in assay [3] it was 45%; in assay [4], 5.55%; in assay [5], 32.3%; in assay [6], 4.27%. The inhibition stood at 21.8% in assay [7]; 1.61% in assay [8]; 4.29% in assay [9]; 1.81% in assay [10]; 5.77% in [11]; 1.61% in [12]. Also, the inhibition came to 2.97% in [13]; 56.1% in assay [14]; 73% in assay [15]; 21.7% in [16]; 60.8% in [17]; 12.9% in [18]. For the same molecule, the inhibition in assay [19] turned out to be 55.8%; in assay [20], 85.5%.
